Test results: the supplement of paper PMC10849652
About 7,900 targets were measured; listed, in parts, are those with a hit and a random draw of the rest. About 0.6% of all pairs of compound and target were hits.

What was measured:
Assay in all cases: log2 fold change, soluble protein after heating vs DMSO (PISA); higher = thermal stabilisation; K562 cells, 10 uM, 30 min; active = over 0.2 and 3.5 SD of the protein, either way, in both replicates (recomputed)
saracatinib = compound: CN1CCN(CCOc2cc(OC3CCOCC3)c3c(Nc4c(Cl)ccc5c4OCO5)ncnc3c2)CC1 [saracatinib]
In short: (§1)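 For each measurement, 10 μM compound was applied for 30 min to K562 cells at 2×10^6 cells/mL. Aliquots were heated for 3 min across 48°C-58°C, pooled, and extracted in PBS with 0.5% NP-40 at 4°C; the supernatant after 21,000xg for 90 min was soluble protein. This was quantified by TMTpro 16plex LC-MS/MS with channel sums equalised, and thermal stability was reported relative to control samples from duplicates, on a log2 fold-change scale.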

sotrastaurin = compound: CN1CCN(c2nc(C3=C(c4c[nH]c5ccccc45)C(=O)NC3=O)c3ccccc3n2)CC1 [sotrastaurin]
In short: as §1

alvocidib = compound: CN1CC[C@H](c2c(O)cc(O)c3c(=O)cc(-c4ccccc4Cl)oc23)[C@H](O)C1 [alvocidib]
In short: as §1

Tubastatin A = compound: CN1CCc2c(c3ccccc3n2Cc2ccc(C(=O)NO)cc2)C1 [Tubastatin A]
In short: as §1

[1] = compound: CNC(=O)C1=CC=CC=C1NC2=NC(=NC=C2Cl)NC3=C(C=C(C=C3)N4CCOCC4)OC
In short: as §1

defactinib = compound: CNC(=O)c1ccc(Nc2ncc(C(F)(F)F)c(NCc3nccnc3N(C)S(C)(=O)=O)n2)cc1 [defactinib]
In short: as §1

rucaparib = compound: CNCc1ccc(-c2[nH]c3cc(F)cc4c3c2CCNC4=O)cc1 [rucaparib]
In short: as §1

[2] = compound: CNc1nc(-c2ccc3c(N)n[nH]c3c2)cc(N2C[C@@H](C(=O)NC3CCCCC3)CC[C@H]2C)n1
In short: as §1

encorafenib = compound: COC(=O)N[C@@H](C)CNc1nccc(-c2cn(C(C)C)nc2-c2cc(Cl)cc(NS(C)(=O)=O)c2F)n1 [encorafenib]
In short: as §1

[3] = compound: COC(=O)[C@H](CCSC)NC(=O)C1=C(C=C(C=C1)NC[C@H](CS)N)C2=CC=CC=C2
In short: as §1

[4] = compound: COC1=CC=C(C=C1)CN2C=CC3=C2C=C(C=C3)C(=O)NO
In short: as §1

filanesib = compound: CON(C)C(=O)N1N=C(c2cc(F)ccc2F)S[C@@]1(CCCN)c1ccccc1 [filanesib]
In short: as §1

zotarolimus = compound: CO[C@H]1C[C@@H]2CC[C@@H](C)[C@@](O)(O2)C(=O)C(=O)N2CCCC[C@H]2C(=O)O[C@H]([C@H](C)C[C@@H]2CC[C@H](n3cnnn3)[C@H](OC)C2)CC(=O)[C@H](C)/C=C(\C)[C@@H](O)[C@@H](OC)C(=O)[C@H](C)C[C@H](C)/C=C/C=C/C=C/1C [zotarolimus]
In short: as §1

idasanutlin = compound: COc1cc(C(=O)O)ccc1NC(=O)[C@@H]1N[C@@H](CC(C)(C)C)[C@](C#N)(c2ccc(Cl)cc2F)[C@H]1c1cccc(Cl)c1F [idasanutlin]
In short: as §1

alisertib = compound: COc1cc(Nc2ncc3c(n2)-c2ccc(Cl)cc2C(c2c(F)cccc2OC)=NC3)ccc1C(=O)O [alisertib]
In short: as §1

[5] = compound: COc1cc2nc(-c3cc(F)ccc3O)nc(N[C@@H]3CNC[C@H]3C(C)(C)O)c2cc1OC
In short: as §1

gefitinib = compound: COc1cc2ncnc(Nc3ccc(F)c(Cl)c3)c2cc1OCCCN1CCOCC1 [gefitinib]
In short: as §1

[6] = compound: COc1cccc2cc(-c3nc([C@H]4CC[C@H](C(=O)O)CC4)n4ncnc(N)c34)[nH]c12
In short: as §1

lapatinib = compound: CS(=O)(=O)CCNCc1ccc(-c2ccc3ncnc(Nc4ccc(OCc5cccc(F)c5)c(Cl)c4)c3c2)o1 [lapatinib]
In short: as §1

pictilisib = compound: CS(=O)(=O)N1CCN(Cc2cc3nc(-c4cccc5[nH]ncc45)nc(N4CCOCC4)c3s2)CC1 [pictilisib]
In short: as §1

Measured: log2 fold change

WRB (UniProt O00258)
UniProt O00258, sequence (O00258 whole entry, looked up): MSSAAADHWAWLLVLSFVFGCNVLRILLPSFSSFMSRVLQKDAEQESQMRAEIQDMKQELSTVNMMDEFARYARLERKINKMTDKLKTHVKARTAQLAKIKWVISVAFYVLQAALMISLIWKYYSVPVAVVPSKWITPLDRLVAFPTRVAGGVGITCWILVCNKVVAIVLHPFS
inactive: saracatinib -0.007 | sotrastaurin 0.075 | alvocidib 0.034 | Tubastatin A -0.051 | [1] -0.048 | defactinib 0.073 | rucaparib -0.003 | [2] -0.014 | encorafenib -0.057 | [3] 0.023 | [4] -0.036 | filanesib -0.041 | zotarolimus -0.019 | idasanutlin -0.032 | alisertib -0.031 | [5] -0.066 | gefitinib 0.012 | [6] 0.051 | lapatinib 0.03 | pictilisib 0.094

TXNL4B (UniProt Q9NX01)
UniProt Q9NX01, sequence (Q9NX01 whole entry, looked up): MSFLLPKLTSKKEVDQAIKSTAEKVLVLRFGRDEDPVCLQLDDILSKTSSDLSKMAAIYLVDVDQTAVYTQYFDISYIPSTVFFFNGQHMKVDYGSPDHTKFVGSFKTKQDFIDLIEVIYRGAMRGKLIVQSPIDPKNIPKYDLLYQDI
inactive: saracatinib -0.053 | sotrastaurin 0.189 | alvocidib -0.073 | Tubastatin A 0.03 | [1] 0.02 | defactinib -0.093 | rucaparib 0.022 | [2] -0.062 | encorafenib -0.021 | [3] -0.199 | [4] 0.011 | filanesib -0.034 | zotarolimus -0.008 | idasanutlin -0.147 | alisertib 0.097 | [5] 0.106 | gefitinib 0.042 | [6] -0.064 | lapatinib -0.003 | pictilisib -0.003

UBR2 (UniProt Q8IWV8)
inactive: saracatinib -0.065 | sotrastaurin -0.024 | alvocidib 0.132 | Tubastatin A 0.098 | [1] -0.014 | defactinib -0.052 | rucaparib -0.012 | [2] 0.145 | encorafenib 0.143 | [3] 0.085 | [4] -0.016 | filanesib 0.027 | zotarolimus -0.105 | idasanutlin 0.054 | alisertib -0.041 | [5] 0.024 | gefitinib -0.021 | [6] 0.061 | lapatinib 0.052 | pictilisib 0.036

USP9X (UniProt Q93008)
inactive: saracatinib -0.006 | sotrastaurin -0.073 | alvocidib -0.056 | Tubastatin A -0.014 | [1] -0.022 | defactinib -0.03 | rucaparib 0.032 | [2] -0.003 | encorafenib 0.082 | [3] -0.009 | [4] -0.02 | filanesib -0.017 | zotarolimus 0.018 | idasanutlin -0.096 | alisertib -0.02 | [5] 0.029 | gefitinib -0.007 | [6] -0.008 | lapatinib -0.027 | pictilisib -0.033

UBE4A isoform 2 (UniProt Q14139)
UniProt Q14139, sequence (Q14139 whole entry, looked up): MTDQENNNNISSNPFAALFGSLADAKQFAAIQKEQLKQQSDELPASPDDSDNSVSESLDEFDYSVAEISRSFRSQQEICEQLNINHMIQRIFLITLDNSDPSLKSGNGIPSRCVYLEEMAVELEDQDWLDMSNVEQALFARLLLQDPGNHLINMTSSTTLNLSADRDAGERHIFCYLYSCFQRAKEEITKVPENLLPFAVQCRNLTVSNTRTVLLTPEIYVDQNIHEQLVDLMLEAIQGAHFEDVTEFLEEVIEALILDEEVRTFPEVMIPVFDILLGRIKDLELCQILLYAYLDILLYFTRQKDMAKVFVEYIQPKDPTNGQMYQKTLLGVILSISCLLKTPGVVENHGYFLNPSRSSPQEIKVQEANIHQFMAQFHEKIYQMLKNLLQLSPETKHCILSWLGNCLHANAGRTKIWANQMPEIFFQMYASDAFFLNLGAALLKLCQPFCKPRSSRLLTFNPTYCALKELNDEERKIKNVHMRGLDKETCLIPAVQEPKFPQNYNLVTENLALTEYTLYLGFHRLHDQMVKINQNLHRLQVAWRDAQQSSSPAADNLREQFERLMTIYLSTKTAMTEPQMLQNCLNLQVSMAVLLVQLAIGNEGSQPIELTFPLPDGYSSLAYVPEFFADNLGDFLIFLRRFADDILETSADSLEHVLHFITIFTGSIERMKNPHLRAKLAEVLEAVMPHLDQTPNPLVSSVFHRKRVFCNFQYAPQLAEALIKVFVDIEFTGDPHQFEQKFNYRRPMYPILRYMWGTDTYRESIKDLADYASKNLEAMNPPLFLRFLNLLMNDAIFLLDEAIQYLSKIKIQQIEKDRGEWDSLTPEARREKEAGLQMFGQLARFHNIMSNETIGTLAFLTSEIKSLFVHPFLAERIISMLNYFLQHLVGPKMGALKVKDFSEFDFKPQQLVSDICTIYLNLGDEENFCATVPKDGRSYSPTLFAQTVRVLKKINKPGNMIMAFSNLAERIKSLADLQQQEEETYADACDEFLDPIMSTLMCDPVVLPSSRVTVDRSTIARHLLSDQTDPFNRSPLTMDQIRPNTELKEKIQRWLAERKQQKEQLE
inactive: saracatinib -0.024 | sotrastaurin -0.148 | alvocidib 0.145 | Tubastatin A -0.009 | [1] 0.006 | defactinib -0.017 | rucaparib 0.021 | [2] -0.079 | encorafenib 0.03 | [3] -0.078 | [4] 0.037 | filanesib -0.023 | zotarolimus -0.003 | idasanutlin 0.008 | alisertib -0.003 | [5] -0.024 | gefitinib -0.056 | [6] -0.073 | lapatinib 0.022 | pictilisib 0.016

VPS16 (UniProt Q9H269)
UniProt Q9H269, sequence (Q9H269 whole entry, looked up): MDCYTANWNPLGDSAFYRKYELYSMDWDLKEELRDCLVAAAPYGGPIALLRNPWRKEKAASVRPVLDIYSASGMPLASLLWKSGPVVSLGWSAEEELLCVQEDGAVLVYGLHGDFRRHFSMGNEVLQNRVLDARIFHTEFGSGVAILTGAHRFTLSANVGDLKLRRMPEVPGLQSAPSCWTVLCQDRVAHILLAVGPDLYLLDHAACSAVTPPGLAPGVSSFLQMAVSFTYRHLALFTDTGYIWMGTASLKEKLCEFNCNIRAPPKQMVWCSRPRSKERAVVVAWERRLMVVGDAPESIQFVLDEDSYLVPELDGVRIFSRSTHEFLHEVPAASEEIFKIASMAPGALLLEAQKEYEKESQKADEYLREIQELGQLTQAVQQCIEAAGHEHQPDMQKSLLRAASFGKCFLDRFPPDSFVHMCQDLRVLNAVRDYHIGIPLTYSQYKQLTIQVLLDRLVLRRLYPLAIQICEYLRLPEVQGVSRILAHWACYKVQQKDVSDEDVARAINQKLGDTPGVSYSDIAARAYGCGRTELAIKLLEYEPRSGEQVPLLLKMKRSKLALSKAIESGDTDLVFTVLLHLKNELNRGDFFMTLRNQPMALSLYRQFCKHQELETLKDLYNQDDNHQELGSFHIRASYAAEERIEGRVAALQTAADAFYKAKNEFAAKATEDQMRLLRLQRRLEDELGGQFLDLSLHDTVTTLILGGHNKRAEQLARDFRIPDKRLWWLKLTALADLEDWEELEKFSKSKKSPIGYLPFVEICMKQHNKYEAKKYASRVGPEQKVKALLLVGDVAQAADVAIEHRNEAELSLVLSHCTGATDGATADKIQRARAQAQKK
inactive: saracatinib 0.026 | sotrastaurin -0.171 | alvocidib -0.028 | Tubastatin A -0.001 | [1] -0.071 | defactinib -0.042 | rucaparib -0.049 | [2] -0.054 | encorafenib 0.196 | [3] -0.022 | [4] 0.018 | filanesib -0.093 | zotarolimus 0.033 | idasanutlin -0.065 | alisertib -0.056 | [5] -0.009 | gefitinib -0.1 | [6] -0.017 | lapatinib -0.006 | pictilisib -0.044

WDR46 (UniProt O15213)
UniProt O15213, sequence (O15213 whole entry, looked up): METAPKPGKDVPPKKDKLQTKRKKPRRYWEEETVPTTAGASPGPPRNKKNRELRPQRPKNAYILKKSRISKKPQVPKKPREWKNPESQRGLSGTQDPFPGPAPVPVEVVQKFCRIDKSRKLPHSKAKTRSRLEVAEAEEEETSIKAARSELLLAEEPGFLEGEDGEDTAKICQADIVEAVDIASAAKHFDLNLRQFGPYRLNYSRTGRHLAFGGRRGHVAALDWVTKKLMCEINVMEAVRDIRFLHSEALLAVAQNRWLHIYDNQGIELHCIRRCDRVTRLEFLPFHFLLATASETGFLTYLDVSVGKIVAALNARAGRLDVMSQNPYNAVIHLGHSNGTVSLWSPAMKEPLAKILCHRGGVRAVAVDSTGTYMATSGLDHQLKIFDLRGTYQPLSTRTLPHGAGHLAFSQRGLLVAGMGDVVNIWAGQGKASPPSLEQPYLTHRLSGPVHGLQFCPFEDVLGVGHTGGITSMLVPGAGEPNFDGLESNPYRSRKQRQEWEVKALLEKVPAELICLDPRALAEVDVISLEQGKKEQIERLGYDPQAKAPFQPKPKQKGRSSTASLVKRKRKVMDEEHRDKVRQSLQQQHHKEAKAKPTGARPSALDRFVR
inactive: saracatinib -0.095 | sotrastaurin 0.003 | alvocidib 0.387 | Tubastatin A 0.101 | [1] 0.101 | defactinib 0.39 | rucaparib 0.289 | [2] 0.084 | encorafenib 0.128 | [3] -0.015 | [4] -0.129 | filanesib 0.425 | zotarolimus 0.075 | idasanutlin 0.156 | alisertib -0.162 | [5] 0.037 | gefitinib -0.036 | [6] -0.018 | lapatinib -0.006 | pictilisib -0.052

TOMM5 isoform 2 (UniProt Q8N4H5)
UniProt Q8N4H5, sequence (Q8N4H5 whole entry, looked up): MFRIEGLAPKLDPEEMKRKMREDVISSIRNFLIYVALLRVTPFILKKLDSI
inactive: saracatinib -0.033 | sotrastaurin 0.064 | alvocidib 0.012 | Tubastatin A 0.027 | [1] 0.059 | defactinib 0.01 | rucaparib -0.033 | [2] -0.031 | encorafenib -0.036 | [3] 0.049 | [4] -0.027 | filanesib 0.079 | zotarolimus 0.045 | idasanutlin 0.137 | alisertib -0.141 | [5] -0.021 | gefitinib 0.073 | [6] 0.044 | lapatinib -0.016 | pictilisib -0.086

VPS11 (UniProt Q9H270)
UniProt Q9H270, sequence (Q9H270 whole entry, looked up): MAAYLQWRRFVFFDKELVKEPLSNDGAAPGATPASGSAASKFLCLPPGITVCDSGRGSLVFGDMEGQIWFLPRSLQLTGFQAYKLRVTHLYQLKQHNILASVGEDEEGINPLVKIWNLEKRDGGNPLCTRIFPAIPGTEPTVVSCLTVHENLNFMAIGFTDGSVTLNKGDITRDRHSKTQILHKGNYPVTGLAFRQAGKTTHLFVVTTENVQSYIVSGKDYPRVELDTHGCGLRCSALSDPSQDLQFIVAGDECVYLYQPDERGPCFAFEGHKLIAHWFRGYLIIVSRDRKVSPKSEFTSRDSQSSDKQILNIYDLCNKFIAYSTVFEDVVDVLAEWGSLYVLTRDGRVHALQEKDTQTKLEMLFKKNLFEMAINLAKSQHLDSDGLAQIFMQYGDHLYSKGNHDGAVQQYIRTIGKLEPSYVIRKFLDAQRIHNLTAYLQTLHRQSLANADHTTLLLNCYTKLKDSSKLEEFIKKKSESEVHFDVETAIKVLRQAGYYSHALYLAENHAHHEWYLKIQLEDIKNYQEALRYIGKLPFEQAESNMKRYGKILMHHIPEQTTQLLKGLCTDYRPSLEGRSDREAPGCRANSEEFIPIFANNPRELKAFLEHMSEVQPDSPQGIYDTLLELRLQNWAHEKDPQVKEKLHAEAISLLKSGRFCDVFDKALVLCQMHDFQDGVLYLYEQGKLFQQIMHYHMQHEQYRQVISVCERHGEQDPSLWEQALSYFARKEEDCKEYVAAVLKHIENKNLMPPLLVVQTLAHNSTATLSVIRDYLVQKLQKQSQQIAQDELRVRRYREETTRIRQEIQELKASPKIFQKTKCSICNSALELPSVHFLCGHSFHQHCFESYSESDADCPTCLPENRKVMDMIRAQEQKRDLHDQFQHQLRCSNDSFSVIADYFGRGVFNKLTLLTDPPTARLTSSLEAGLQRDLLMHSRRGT
inactive: saracatinib -0.003 | sotrastaurin -0.08 | alvocidib -0.061 | Tubastatin A 0.004 | [1] -0.018 | defactinib -0.066 | rucaparib 0.082 | [2] -0.021 | encorafenib 0.023 | [3] -0.01 | [4] -0.019 | filanesib -0.038 | zotarolimus 0.053 | idasanutlin -0.063 | alisertib -0.022 | [5] -0.032 | gefitinib -0.005 | [6] -0.041 | lapatinib -0.045 | pictilisib -0.013

UGGT1 (UniProt Q9NYU2)
inactive: saracatinib -0.006 | sotrastaurin -0.034 | alvocidib -0.037 | Tubastatin A 0.022 | [1] -0.005 | defactinib 0.019 | rucaparib 0.009 | [2] -0.033 | encorafenib 0.017 | [3] -0.002 | [4] -0.041 | filanesib -0.008 | zotarolimus 0.012 | idasanutlin -0.014 | alisertib -0.07 | [5] 0.009 | gefitinib -0.006 | [6] -0.01 | lapatinib 0.035 | pictilisib -0.005

TMEM214 (UniProt Q6NUQ4)
active: [5] 0.282
inactive: saracatinib -0.04 | sotrastaurin 0.068 | alvocidib 0.009 | Tubastatin A 0.062 | [1] -0.002 | defactinib -0.04 | rucaparib 0.121 | [2] 0.03 | encorafenib 0.041 | [3] -0.039 | [4] -0.003 | filanesib 0.185 | zotarolimus -0.013 | idasanutlin -0.045 | alisertib -0.041 | gefitinib -0.012 | [6] -0.111 | lapatinib 0.046 | pictilisib -0.055

TNFRSF8 (UniProt P28908)
inactive: saracatinib 0.037 | sotrastaurin 0.092 | alvocidib -0.013 | Tubastatin A 0.031 | [1] -0.013 | defactinib -0.034 | rucaparib 0.012 | [2] 0.04 | encorafenib -0.046 | [3] -0.02 | [4] 0.019 | filanesib 0.11 | zotarolimus -0.019 | idasanutlin 0.04 | alisertib -0.011 | [5] 0.074 | gefitinib 0.067 | [6] 0 | lapatinib 0.003 | pictilisib 0.047

XPNPEP3 (UniProt Q9NQH7)
UniProt Q9NQH7, sequence (Q9NQH7 whole entry, looked up): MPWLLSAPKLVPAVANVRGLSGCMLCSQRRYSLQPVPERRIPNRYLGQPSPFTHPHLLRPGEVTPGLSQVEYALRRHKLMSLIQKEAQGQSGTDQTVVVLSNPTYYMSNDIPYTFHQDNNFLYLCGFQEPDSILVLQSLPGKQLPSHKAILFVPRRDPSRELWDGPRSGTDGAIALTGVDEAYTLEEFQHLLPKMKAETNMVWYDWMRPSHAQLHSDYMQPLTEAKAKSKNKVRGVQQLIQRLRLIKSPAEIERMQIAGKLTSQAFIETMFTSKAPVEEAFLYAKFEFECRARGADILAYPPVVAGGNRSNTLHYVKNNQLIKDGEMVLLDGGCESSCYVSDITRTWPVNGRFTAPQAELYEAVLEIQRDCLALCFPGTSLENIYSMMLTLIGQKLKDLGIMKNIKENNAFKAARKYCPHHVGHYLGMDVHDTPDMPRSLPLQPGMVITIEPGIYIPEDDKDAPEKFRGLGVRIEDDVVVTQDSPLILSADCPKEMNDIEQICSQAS
inactive: saracatinib 0.022 | sotrastaurin -0.017 | alvocidib -0.029 | Tubastatin A -0.021 | [1] 0 | defactinib -0.033 | rucaparib -0.018 | [2] -0.035 | encorafenib -0.005 | [3] 0.038 | [4] -0.12 | filanesib -0.082 | zotarolimus -0.021 | idasanutlin -0.032 | alisertib -0.011 | [5] 0.027 | gefitinib -0.002 | [6] 0.078 | lapatinib -0.024 | pictilisib 0.027

TOMM20 (UniProt Q15388)
UniProt Q15388, sequence (Q15388 whole entry, looked up): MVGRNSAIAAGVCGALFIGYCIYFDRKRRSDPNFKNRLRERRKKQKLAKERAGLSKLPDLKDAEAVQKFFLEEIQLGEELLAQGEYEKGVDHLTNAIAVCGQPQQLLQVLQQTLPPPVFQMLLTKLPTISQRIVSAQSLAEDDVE
inactive: saracatinib 0.012 | sotrastaurin -0.005 | alvocidib -0.001 | Tubastatin A -0.031 | [1] -0.028 | defactinib -0.011 | rucaparib -0.009 | [2] -0.034 | encorafenib -0.131 | [3] 0.033 | [4] -0.011 | filanesib -0.213 | zotarolimus 0.005 | idasanutlin -0.022 | alisertib -0.029 | [5] -0.25 | gefitinib 0.005 | [6] -0.001 | lapatinib 0.045 | pictilisib 0.007

ULBP1 (UniProt Q9BZM6)
UniProt Q9BZM6, sequence (Q9BZM6 whole entry, looked up): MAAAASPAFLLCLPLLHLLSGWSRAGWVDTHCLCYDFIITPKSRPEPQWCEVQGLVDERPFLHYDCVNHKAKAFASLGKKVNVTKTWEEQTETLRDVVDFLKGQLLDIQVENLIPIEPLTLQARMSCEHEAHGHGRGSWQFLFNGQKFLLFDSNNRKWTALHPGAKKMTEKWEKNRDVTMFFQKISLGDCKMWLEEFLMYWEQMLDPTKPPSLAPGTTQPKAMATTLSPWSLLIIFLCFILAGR
inactive: saracatinib -0.027 | sotrastaurin -0.175 | alvocidib 0.005 | Tubastatin A 0.016 | [1] -0.096 | defactinib 0.064 | [2] 0.07 | [3] 0.048 | filanesib 0.071 | zotarolimus 0.022 | idasanutlin 0.036 | alisertib -0.023 | [5] 0.164 | [6] 0.001 | lapatinib 0.002

VTI1A (UniProt Q96AJ9)
UniProt Q96AJ9, sequence (Q96AJ9 whole entry, looked up): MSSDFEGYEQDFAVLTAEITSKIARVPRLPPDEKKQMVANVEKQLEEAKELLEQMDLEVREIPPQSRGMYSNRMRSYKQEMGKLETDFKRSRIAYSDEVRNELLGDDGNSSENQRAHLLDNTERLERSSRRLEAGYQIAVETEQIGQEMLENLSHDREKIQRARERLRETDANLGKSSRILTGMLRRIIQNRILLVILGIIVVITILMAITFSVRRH
inactive: saracatinib 0.101 | sotrastaurin 0.027 | alvocidib -0.002 | Tubastatin A -0.028 | [1] 0.095 | defactinib -0.03 | rucaparib -0.058 | [2] -0.042 | encorafenib -0.001 | [3] 0.07 | [4] 0.014 | filanesib -0.015 | zotarolimus -0.024 | idasanutlin -0.023 | alisertib -0.039 | [5] -0.003 | gefitinib 0.024 | [6] 0 | lapatinib 0.021 | pictilisib -0.022
